# This excerpt belongs to a sample that is enriched for hits.
# Dicer processing – human Dicer pre-microRNA cleavage inhibition | hit rate 6% among 47,000 | Q9UPY3 | AID 1347074 | z-score at 25 µM | cat-ELCCA pre-miR-21 Dicer processing, chemiluminescence; active compounds read high; in the data active = z-score above about 3, passing the limit was not always enough;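 note: plate controls were vehicle for no effect and no enzyme for full effect; higher signal means more uncleaved substrate so more Dicer inhibition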
# * hit, by the source's call.
SMILES,Dicer processing
CN=C(N)NCCC[C@H](N)C(=O)O,0.12
COc1ccc(OC)c(C(=O)c2oc3ccc(Br)cc3c2NC(C)=O)c1,1.9
Cc1ccc(/C(O)=C2/C(=O)C(=O)N(CCN(C)C)C23C(=O)N(C)c2ccccc23)cc1 (centres undefined),1.6
CC1(C)C/C(=N\NC(N)=O)c2ccc(OCc3ccccc3)cc2O1,1.1
CC(C)(C)OC(=O)/C(C#N)=C/c1ccc([N+](=O)[O-])cc1,8.3
NC(=O)c1nn2c(c1Br)NC(c1ccccc1)CC2C(F)(F)F (centres undefined),3.8*
Cc1ccc(C2CC(=O)c3cnc(N4CCN(Cc5ccc6c(c5)OCO6)CC4)nc3C2)cc1 (centres undefined),0.38
OCCCNc1ncnc2c1sc1nc(-c3ccccc3)c3c(c12)CCCC3,-0.45
CNC(=O)C(NC(=O)OC(C)(C)C)C(C)OCc1ccccc1 (centres undefined),-0.54
Cc1c(NC(=O)C2CC2)c(=O)n(-c2ccccc2)n1C,2.6
O=C1c2cccc3c(Sc4ccccc4)ccc(c23)C(=O)N1CCc1ccccn1,0.73
Cc1cccc(C)c1NC(=S)NNC(=O)c1ccccc1Cl,0.4
CC(NC(=O)OCC1c2ccccc2-c2ccccc21)C(=O)O (centres undefined),-0.86
CN(C)CCN1C(=O)C(=O)/C(=C(/O)c2ccc(S(=O)(=O)N(C)C)cc2)C1c1ccccc1F (centres undefined),1.2
O=S(=O)(Nc1ccc2c(c1)OCCO2)c1ccc(-c2ccno2)s1,-0.93
COc1cc2c(cc1OC)/C(=C/c1cc(OC)c(OC)c(OC)c1)C(=O)N2,1.7
O=[N+]([O-])c1cccnc1Sc1ssc(=S)c1-c1ccccc1,-0.86
Cc1cc(NS(=O)(=O)c2ccc(Nc3nc(-c4ccc(Cl)cc4)cs3)cc2)no1,2.9
CCCCCC(=O)O/N=C(\C)c1ccn(S(=O)(=O)c2ccc(Cl)cc2)c1,-1
O=C(CN1CCN(c2nc3cc(Cl)ccc3s2)CC1)c1ccc(OC(F)(F)F)cc1,0.69
O=C1CC(c2ccccc2)Cc2nc(N3CCOCC3)ncc21 (centres undefined),0.47
Cc1ccc(Cc2cn3cc(-c4ccc(Cl)cc4)nc3s2)cc1,1.5
O=C(CSc1nc2ccccc2nc1N1CCCC1)N1CCN(c2ccc(F)cc2)CC1,2.6
CCCCOc1ccc(N2C(=O)C3CC(C)=C(C)CC3C2=O)cc1 (centres undefined),0.63
COC(=O)C1=NNC2C(=O)N(c3cccc(C)c3)C(=O)C12 (centres undefined),1.3
SMILES,Dicer processing
Cc1nnc(NC(=O)CSc2nnc3c(n2)[nH]c2ccccc23)s1,1.6
Cc1ccc(S(=O)(=O)Nc2ccc3oc(=O)sc3c2)cc1,5*
CN(C)c1ccc(-c2nnc(-c3ccccc3)o2)cc1,4.2*
O=c1oc(-c2cccs2)nc2sc3c(c12)CCCCC3,0.26
O=C(Nc1ccc([N+](=O)[O-])cc1)Nc1csc(Cc2ccsc2)n1,1.9
Cc1cc(C)n2nc(C)c(-c3ccc(Cl)cc3)c2n1,1.9
c1ccc(-c2nc3ccccc3nc2-c2ccccn2)nc1,-1.2
COC(=O)CSc1cc(C(F)(F)F)nc2c(C(=O)OC)scc12,-0.92
O=C1CCC(=O)N1CNc1ccc(F)cc1F,4.6*
COC(=O)C1C2C=CC3(CN(C(C)c4ccccc4)C(=O)C13)O2 (centres undefined),1
CCN(CCS(=O)(=O)c1ccccc1)S(=O)(=O)c1ccc(C)cc1,4.5*
CSc1sc(C)cc1C1C(C#N)=C(N)N(c2cccnc2)C2=C1C(=O)CC(c1ccccc1)C2 (centres undefined),5.8*
Cc1onc(-c2ccccc2Cl)c1C(=O)OCC(=O)c1ccc(Br)cc1,3.9*
O=C1CN(C(=O)c2ccccc2)C(=O)CN1C(=O)c1ccccc1,0.91
O=C(OCc1ccccc1)C1=NNC2C(=O)N(c3ccccc3)C(=O)C12 (centres undefined),-0.53
COc1ccc(CCNC(=S)NC2CC3CCC2C3)cc1OC (centres undefined),-0.77
O=C(O)c1ccc2nc(-c3cccc(-c4nc5ccc(C(=O)O)cc5[nH]4)c3)[nH]c2c1,-0.63
CCCN(CCC)S(=O)(=O)c1ccc(C(=O)N(c2cccc(SC)c2)C2OC(=O)c3ccccc32)cc1 (centres undefined),11
COc1ccc(C(=O)c2ccccc2O)c(O)c1,6.3
CSc1nc2cc(C(C)(C)C)nn2c(N)c1S(=O)(=O)c1ccc(Cl)cc1,0.79
COc1ccc2c(c1)CCc1sc(/N=C/c3ccc(C(F)(F)F)cc3)nc1-2,-0.89
c1ccc(-c2c(-c3ccccc3)n(Cc3ccco3)c3ncn4nc(-c5ccco5)nc4c23)cc1,5.6*
C=CCN1C(=O)C(=Nc2ccc(Cl)cc2)c2ccccc21,2.4
CC(=O)COc1nc2c(c(-c3ccco3)c1C#N)CCc1ccccc1-2,243
CCC(=O)N1N=C(c2cccs2)CC1c1cn(-c2ccccc2)nc1-c1cccs1 (centres undefined),-0.14
SMILES,Dicer processing
CCc1nnc2sc(-c3cc(C)nc4ccccc34)nn12,-1.1
COc1ccc(-c2cc(C(F)(F)F)nc(SCCC(=O)N3CCCC3)n2)cc1,3.3*
CSc1nnc(-c2cccc([N+](=O)[O-])c2)o1,-0.34
CCOC(=O)c1ccc(NC(N)=S)cc1,-0.12
Cc1cc(OS(=O)(=O)CS(=O)(=O)Oc2cc(C)c(Cl)c(C)c2)cc(C)c1Cl,-0.21
CC1(C)SC(c2ccc(C3NC(C(=O)O)C(C)(C)S3)cc2)NC1C(=O)O (centres undefined),-2.4
COc1ccc(-c2c(C)oc3cc(OC(C)C(=O)O)ccc3c2=O)cc1OC (centres undefined),1.3
CCCCSC1=C(C#N)C(=O)NC(c2ccc(O)c(OC)c2)S1 (centres undefined),3.1*
O=C(Oc1ccc(Cl)c2cccnc12)c1cccnc1,3.5*
CC(C)(C)/C=N/N/C=C(\C#N)S(=O)(=O)C(C)(C)C,-1.5
CSC1=N/C(=C/c2ccco2)C(=O)N1,-0.55
COc1cc2nc(SCC(=O)Nc3ccc(F)c(Cl)c3)n(-c3ccccc3)c(=O)c2cc1OC,0.64
COCCOC(=O)C1=C(C)NC2=C(C(=O)CC(c3cccs3)C2)C1c1ccc(F)cc1 (centres undefined),0.04
Cc1ccc(C2CC(C(F)(F)F)n3nc(C(=O)NC4CCCC4)c(Cl)c3N2)cc1 (centres undefined),0.93
Cc1ccc(OCC(=O)Nc2sc3c(c2C(N)=O)CCC3)c(C(C)(C)C)c1,-0.49
O=c1cc(-c2ccccc2)nc2c(-c3ccccc3)c(C(F)(F)F)[nH]n12,4*
COc1ccc(Nc2nc(-c3ccccn3)cs2)c(OC)c1,5.3*
COc1cccc(C(c2c[nH]c3ccccc23)c2c[nH]c3ccccc23)c1,0.33
O=C(NCc1ccco1)C1CCCN1S(=O)(=O)c1ccc2ccccc2c1 (centres undefined),-0.9
Cc1ccc(/C=N/Nc2ncnc3sc(-c4ccccc4)cc23)o1,3.8*
COc1ccccc1Nc1cc(=O)[nH]c(=O)[nH]1,3.6*
Cc1cc(C)c2nc(Nc3nc4ccccc4c(=O)[nH]3)nc(C)c2c1,3

# Screening data deposited in PubChem by Center for Chemical Genomics, University of Michigan.
